Screening data from PubChem.
ClpP mod: qHTS Assay for Activators of ClpP; ATP-dependent Clp protease proteolytic subunit (Bacillus subtilis (strain 168)), P80244; purified B. subtilis ClpP, FRET peptide cleavage, 20 min; Potency, µM (doses to about 57.5 µM), inactives show at the top dose activity change, negative = active; 340,000 tested, 1.9% active; active = well fitted falling curve with a large enough effect; inconclusive = small, poorly fitted or top-dose-only effect; inactive = no such curve, though single readings can be large or run the other way; also: the source files actives as falling curves though it sought activators and does not explain the sign; nearly all actives have a fitted effect of over 65% in size
Target sequence (P80244 whole entry, looked up): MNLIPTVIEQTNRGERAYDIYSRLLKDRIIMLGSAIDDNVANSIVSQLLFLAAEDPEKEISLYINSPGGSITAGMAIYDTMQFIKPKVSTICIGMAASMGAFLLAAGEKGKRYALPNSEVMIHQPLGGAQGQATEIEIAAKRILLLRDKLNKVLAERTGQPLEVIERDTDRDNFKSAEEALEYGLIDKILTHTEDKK
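Purified B. subtilis ClpP, 10 microg/mL final in Tris/HCl pH8 with KCl, BSA, glycerol and Tween-20, cleaved an Abz/nitrotyrosine-quenched decapeptide. Fluorescence (ex 320, em 430) was read at 0 and 20 min at room temperature. Delta was normalized to 5.8 microM ADEP and DMSO/no-enzyme controls.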
PINK1 modulator: PINK1 expression modulation; PINK1 immunofluorescence, high-content cytometry, 24 h; Potency, µM (highest dose often 76.6 µM), inactives show at the top dose activation (PINK1 increase), actives largely listed as activators; 410,000 tested, 0.2% active; AID 624263; active = well fitted activation curve with a large enough effect; inconclusive = small, poorly fitted or top-dose-only effect; cell line not stated here; also: % of control where 0% means no effect; nearly all actives have a fitted effect of over 65% in size
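Fluorescence from anti-PINK1 antibody, together with nuclear and cell stains, was scanned on a laser-scanning cytometer. Before staining, stable-line cells were incubated 24 hours with compounds at 5 concentrations; primary antibody 12 h at 10 degrees C.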
RORgamma inh: ROR gamma (mouse) transcription inhibition; P51450; Drosophila S2 Gal4-RORgamma UAS-luciferase reporter, 20 h; Potency, µM (titrated, usually from 53.6 µM), inactives show top-dose activity change, negative = inhibition, usual class: inhibitors; 310,000 tested, 5.4% active; AID 2551; also: % is scaled to controls: 0 for no effect and ±100 for the full control effect; nearly all actives have a fitted effect of over 60% in size
Target sequence (P51450 whole entry, looked up, the tested form may be a part): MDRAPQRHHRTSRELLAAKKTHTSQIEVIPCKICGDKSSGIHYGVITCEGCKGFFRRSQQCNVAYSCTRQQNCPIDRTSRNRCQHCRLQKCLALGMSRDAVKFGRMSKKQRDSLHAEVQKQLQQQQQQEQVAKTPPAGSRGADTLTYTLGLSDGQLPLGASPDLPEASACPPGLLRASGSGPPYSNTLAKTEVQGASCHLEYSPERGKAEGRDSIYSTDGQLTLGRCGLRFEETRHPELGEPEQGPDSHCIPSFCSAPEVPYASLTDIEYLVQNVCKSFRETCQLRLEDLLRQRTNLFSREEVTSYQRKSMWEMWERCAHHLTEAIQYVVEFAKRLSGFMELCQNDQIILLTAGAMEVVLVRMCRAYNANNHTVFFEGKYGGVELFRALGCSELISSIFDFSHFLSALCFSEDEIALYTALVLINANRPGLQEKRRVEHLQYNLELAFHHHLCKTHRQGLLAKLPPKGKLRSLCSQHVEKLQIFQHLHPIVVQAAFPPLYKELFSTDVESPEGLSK
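Using a luciferase readout, inhibitors were identified by reduced reporter activity in Drosophila cells coexpressing a copper-inducible Gal4–ROR gamma fusion and UAS-driven Photinus luciferase, incubated 20 hr after 700 uM copper sulfate.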
VP16 counter: Gal4-VP16 reporter inhibition counter-screen. 310,000 tested, 3.5% active. Potency, µM (titrated, usually from 53.6 µM), inactives show at the highest dose activity, negative = inhibition, hits mostly inhibitors. Drosophila S2 Gal4-VP16 UAS-luciferase, luminescence, 20 h;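 also: Gal4-VP16 expression switched on by copper sulfate through the metallothionein promoter; % is scaled to controls: 0 for no effect and ±100 for the full control effect; nearly all actives have a fitted effect of over 50% in size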
Epigenetic derep: epigenetic control regulation, reporter derepression; Potency, µM (titrated, usually from 53.9 µM), for the others: at the top dose GFP activation, usual class: activators; 280,000 tested, 0.2% active; AID 1865; murine LDR cells, GFP reporter derepression, 30 h; also: % of control where 0% means no effect; nearly all actives have a fitted effect of over 60% in size
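Reporter derepression read as number of fluorescent GFP-positive objects, 20-120 um in size, counted by laser-scanning cytometer. Mouse LDR line with an epigenetically silenced CMV-GFP locus; compound incubation 30 h, 37 C.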
Sfp PPTase inh: Sfp phosphopantetheinyl transferase inhibition. Potency, µM, without a hit: largest response in the series, negative = inhibition, actives largely listed as inhibitors. 310,000 tested, 3.5% active. AID 1490. Biochemical Sfp PPTase activity, qHTS. Q9F4F7;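 also: the enzyme is Sfp with the accession as filed and its product quenches rhodamine fluorescence; 0% = enzyme reaction without inhibitor and -100% = no enzyme wells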
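Step 1, compound plus 15 nM Sfp-PPTase, 15 min, room temperature. Step 2, add rhodamine-CoA (5 uM) and BHQ-2-YbbR (12.5 uM). Step 3, read 525/598 nm fluorescence at 0 and 30 min.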
Starred values were filed as active, the others as inactive; ? = inconclusive; . = no result given; ! = a repeat was not active; [ ] = dose if it differs, or a comment. Only some compounds are listed: those with a hit (about 8.1% of all), similar ones and a draw of the others. Unless noted, calls follow the shape of the dose curve; as a rule, active = well fitted curve in the direction sought with a large enough effect; inconclusive = small, poorly fitted or top-dose-only effect, or another doubt; inactive = no such curve, though single readings can be large; an effect the other way counts as inactive or inconclusive. Potency is read from the fitted curve at half-maximal effect.

SMILES | ClpP mod | PINK1 modulator | RORgamma inh | VP16 counter | Epigenetic derep | Sfp PPTase inh
Cc1cc(C=C2C(=O)N(C)C(=S)N(C)C2=O)c(C)n1-c1ccncc1 | 0.7% | 2.8% | 0.0% | -4.0% | -3.2% | 39.8µM*
O=C(N/N=C/c1c(O)n(Cc2ccc(F)cc2)c(=O)[nH]c1=O)c1ccccc1O | -23.6% | ? | ? | ? | -0.9% | -0.6%
CNc1ccc2oc(C[C@H]3O[C@]4(CC[C@H]3C)O[C@H]([C@H](C)C(=O)c3ccc[nH]3)[C@H](C)C[C@H]4C)nc2c1C(=O)O | . | . | ? | -61.9% | -0.1% | -9.6%
COc1ccccc1OCCCn1cc(C=O)c2ccccc21 | . | -0.9% | ? | 0.002µM* | 7.2% | -13.2%
CC(=O)Nc1ccc(S(=O)(=O)N(C)CCOCc2ccccc2)cc1 | 22.4µM* | -2.8% | -0.5% | -1.6% | 0.0% | -4.4%
COc1ccc(CC2NC[C@H](O)[C@H]2OC(C)=O)cc1 (stereo partly specified) | . | . | 0.631µM* | 0.794µM* | ? | 10.2%
CCOC(=O)c1c(NC(=O)c2c(N)n(CCCOC)c3nc4ccccc4nc23)sc2c1CCCC2 | -10.2% | . | ? | ? | 3.8% | 56.2µM*
COc1cccc(-n2c(CN3CCN(C)CC3)nc3ccc([N+](=O)[O-])cc3c2=O)c1 | -3.0% | 0.6% | 15.6%[10 µM] | -12.7% | 1.1% | 7.94µM*
Cc1ccc(S(=O)(=O)N2CCC(=O)N(CCOC(=O)Nc3cccc(Cl)c3)CC2)cc1 | -1.9% | -0.9% | ? | 4.7% | 0.1% | 15.4%
COC(COC(N)=O)C1=C(N2CC2)C(=O)C(C)=C(N2CC2)C1=O (stereo unspecified) | -18.8% | -1.6% | . | . | . | .
OCC(Br)(Br)Br | . | . | -5.1% | -5.7% | . | 6.7%
O=C1Nc2ccccc2C2(CCN(CCc3ccc(C(F)(F)F)cc3)CC2)O1 | . | . | 6.1% | -4.0% | 1.0% | -12.9%
S=C(S)N1CCCC1 | -0.5% | 0.2% | ? | 0.316µM* | ? | 5.62µM*
COc1ccc(N2C(=O)/C(=C/c3ccc(N(C)C)o3)C(=O)NC2=S)cc1 | 1.0% | -2.4% | -3.5% | -5.0% | . | -22.4%
C[C@H]1CO1 | . | . | -11.1% | -3.9% | . | 4.2%
CC1(C)S[C@@H]2[C@H](N)C(=O)N2C1C(=O)O (stereo partly specified) | . | . | -2.5% | -7.9% | -1.1% | 14.1µM*
S=C=Nc1cccc2ccccc12 | . | . | 6.31µM* | 12.6µM* | . | .
COc1ccc(CC(=O)N2CCN(C)CC2)cc1 | -3.7% | -3.9%[38.3 µM] | -3.0% | -6.4% | 0.2% | -6.4%
COc1ccc(CC2NCCc3cc(OC)c(OC)cc32)cc1OC (stereo unspecified) | . | . | 12.0% | 3.3% | . | 8.9%
c1ccc([Se]c2c(-c3ccccc3)[se]c3ccccc23)cc1 | . | . | 32.7% | 13.6% | 11.1% | 0.9%
O=C(O)c1ccccc1-c1c2cc(Br)c(=O)cc-2oc2[c]([Hg])c(O)c(Br)cc12 | . | . | ? | 17.8µM*! | ? | 2µM*!
CCCCCC1CC(CC(=O)NC(=S)Nc2ccc([N+](=O)[O-])cc2)C(=O)O1 (stereo unspecified) | -0.1% | 3.7% | 70.8µM* | ? | 2.6% | -0.4%
CC(C)(C)[C@]1(O)C[C@@H]2OC(=O)CC23C(=O)O[C@@H]2OC(=O)[C@H](O)C231 (stereo partly specified) | . | . | -3.3% | 3.2% | -0.1% | 15.1%
CCCc1nc2ccc(Br)cc2c(=O)n1-c1ccc([N+](=O)[O-])c(C(F)(F)F)c1 | -0.6% | 14.1µM* | ? | ? | -0.9% | 16.2%
Clc1ccc(C(Cl)(Cl)Cl)cc1Cl | . | . | -0.7% | -4.3% | . | .
SMILES | ClpP mod | PINK1 modulator | RORgamma inh | VP16 counter | Epigenetic derep | Sfp PPTase inh
NC(=S)c1cn(C2OC(CO)C(O)C2O)c2ncnc(N)c12 (stereo unspecified) | 1.2% | -0.6% | 7.08µM* | 2.51µM* | -0.2% | 7.94µM*
Oc1ccccc1/C=N/NP(=S)(c1ccccc1)c1ccccc1 | 1.1% | ? | 11.2µM* | 5.9% | -0.3% | 38.6%
CCOC(=O)CC(SP1(=S)OCC2(CCCCC2)CO1)C(=O)OCC (stereo unspecified) | 28.2µM* | 0.3% | . | . | . | .
CCc1ccc(N2C(=O)NC(=O)/C(=C/c3cccn3CCOc3ccc(C(C)CC)cc3)C2=O)cc1 (stereo unspecified) | 1.4% | 15.8% | 0.794µM* | ? | ? | 10.6%
CCCCn1c(=O)c(C(=O)Nc2ccccc2C)c(O)c2ccccc21 | -0.7% | 3.0% | ? | -24.3% | . | -6.6%
Nc1c(C(=O)NCc2ccco2)c2nc3ccccc3nc2n1Cc1ccc(F)cc1 | 28.2µM* | 11.7% | -39.1% | 20.2% | 12.7% | -73.9%
CCCN1CCc2cc(O)cc3c2C1Cc1ccc(O)c(O)c1-3 (stereo unspecified) | . | . | . | . | ? | 35.5µM*
Cc1ccc(C(=O)Nc2nc3ccccc3n2CCN2CCCC2)cc1 | -4.9% | -2.3% | 2.51µM* | 7.08µM* | ? | 2.3%
OC(c1ccc(Cl)cc1)(c1cncnc1)c1ccccc1Cl (stereo unspecified) | . | . | 24.3% | -1.3% | . | -12.1%
Cc1ccc(/C=C2\C(=O)NC(=S)N(c3ccc(F)cc3)C2=O)s1 | . | 0.6% | 12.9% | -6.6% | 1.0% | -2.7%
O=C1NC(=O)N(Cc2ccc(F)cc2)C(=O)/C1=C\c1ccc(N2CCCC2)cc1 | -4.3% | 2.3% | 23.6% | 5.1% | 1.1% | ?
COc1cc(/C=C(/C)[N+](=O)[O-])ccc1OCc1ccccc1Cl | . | -2.8% | 3.98µM* | ? | -3.2% | 14.1µM*
CCc1ccc(N2C(=O)NC(=O)/C(=C/c3cccn3CCOc3ccc(C)cc3)C2=O)cc1 | . | ? | ? | ? | 0.0% | 0.3%
Oc1ccc(Cl)cc1Cl | . | . | -13.1% | 2.0% | . | .
C=CCOc1ccc(CC2C(=O)N(C)C(=O)N(C)C2=O)cc1 | -0.1% | 1.2% | 11.0% | 17.7% | -0.9% | -15.5%
CCC1CN2CCc3cc(OC)c(OC)cc3C2CC1CC1NCCc2cc(OC)c(OC)cc21 (stereo unspecified) | . | . | 6.31µM* | 7.08µM* | ? | 11.1%
O=C(N/N=C/c1cccnc1)c1ccc(NC(=O)C(c2ccccc2)c2ccccc2)cc1 | 67.3% | 14.0% | -44.2% | 6.31µM* | 5.8% | 7.1%
CCC(=Nc1ccc2c(c1)CCC2)c1c(O)n(C2CCCCC2)c(=O)[nH]c1=O | 0.2% | 0.2% | ? | 16.6% | -0.4% | -11.5%
CCc1ccc(NC(=O)c2ccc3oc(=O)n(Cc4ccccc4)c3c2)cc1 | ? | 2.0% | . | . | 4.0% | .
O=C(N/N=C/c1c(O)n(Cc2ccccc2)c(=O)[nH]c1=O)c1ccccc1O | ? | ? | 11.2µM* | ? | 1.1% | -0.4%
COc1cccc(C(=O)N2CCN(Cc3ccccn3)CC2)c1OC | 0.5% | -0.3% | 12.0% | -28.0% | 0.0% | 79.4µM*
CC1(C)CN=C(Nc2nc3ccccc3s2)S1 | -2.8% | 1.0% | 8.91µM* | ? | 0.0% | 11.9%
CCCCCCOC(=O)c1ccccc1N | 22.4µM* | 1.5% | ? | 16.8% | 0.9% | 11.5%
CC1(C)C(O)CC(O)[C@]2(C)C1CC(=O)[C@]1(C)C2CC[C@@]2(C)C(c3ccoc3)OC(=O)C3OC321 (stereo partly specified) | . | . | 28.6% | -7.9% | -1.3% | 11.2%
